Screening data: PubChem BioAssay, National Center for Advancing Translational Sciences (NCATS)
Rows were chosen to be rich in hits. Some 14% of all compounds tested hit in one or more screens of this group.
AID923: qHTS Assay for Allosteric/Competitive Inhibitors of Caspase-1: Spectroscopic Profiling in AFC Spectral Region | hit rate 1.1% among 75,000 | AID 923, 2007 | Potency, µM (series often up to 57.5 µM), for inactives: top-dose fluorescence increase, most hits filed as activators | compound fluorescence, AFC spectral region (405/520 nm); also: potency is read from the fitted curve at half-maximal effect; 0% is about no effect
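Baseline compound fluorescence (AFC region, 405 nm ex/520 nm em) taken from the intercept of kinetic reads with 50 nM caspase-1 and 5 uM Ac-WEHD-AFC; normalized to an on-plate AFC standard curve; compounds titrated up to 57 uM.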
4MU fluor: qHTS Assay for Spectroscopic Profiling in 4-MU Spectral Region; compound autofluorescence, 340/450 nm, 4-MU equivalents; stronger effect = higher value; AID 589, 2007; hit rate 11% among 59,000; max dye-equivalent concentration, M; in the data active = max dye-equivalent concentration above about 10 nM; inconclusive = mostly about 1.1 nM to 9.6 nM
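Compounds in 100 mM Tris, pH 8.0, incubated 15 min at room temperature, then fluorescence read at 340 nm excitation/450 nm emission. Signal converted to 4-MU dye-equivalent concentration using an on-plate six-point 4-MU standard curve.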
A350 autofl: qHTS Assay for Spectroscopic Profiling in A350 Spectral Region; Compound autofluorescence, 340/450 nm, Alexa 350 dye-equivalents; stronger effect = higher value; max dye-equivalent concentration, M; hit rate 11% among 59,000; in the data active = max dye-equivalent concentration above about 10 nM; inconclusive = mostly about 1.1 nM to 9.6 nM
HADH2 inh: qHTS Assay for Inhibitors of HADH2 (Hydroxyacyl-Coenzyme A Dehydrogenase, Type II); 3-hydroxyacyl-CoA dehydrogenase type-2 (Homo sapiens), Q99714; recombinant HADH2, NADH fluorescence, beta-hydroxybutyryl-CoA; Potency, µM (highest dose often 57.1 µM), for inactives: at the highest dose activity change, negative = inhibition, hits mostly inhibitors; hit rate 3.4% among 73,000; AID 886, 2007; also: potency is read from the fitted curve at half-maximal effect; % is scaled to controls: 0 for no effect and ±100 for the full control effect; nearly all actives have a fitted effect of over 60% in size
Target sequence (Q99714 whole entry, looked up, one chain of several): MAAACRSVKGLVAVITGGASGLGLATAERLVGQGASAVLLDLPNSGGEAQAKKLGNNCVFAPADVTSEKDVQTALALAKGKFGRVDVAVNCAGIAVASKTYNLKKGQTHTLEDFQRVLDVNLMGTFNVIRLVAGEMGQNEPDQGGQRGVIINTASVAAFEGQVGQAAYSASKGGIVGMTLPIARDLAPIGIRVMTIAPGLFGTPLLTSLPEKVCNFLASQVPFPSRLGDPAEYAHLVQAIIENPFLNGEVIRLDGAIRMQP
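Read-out: 360 nm excitation, 450 nm emission, kinetic over 4 min. Conditions: His-tagged human HADH2 20 nM, pH 9.0 Tris with Tween-20, 1 mM NAD+, 90 uM beta-hydroxybutyryl-CoA.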
HSD17B inhib: qHTS Assay for Inhibitors of HSD17B4, hydroxysteroid (17-beta) dehydrogenase 4; hit rate 7.6% among 75,000; Potency, µM (titrated, usually from 57.1 µM), without a hit: at the highest dose activity change, negative = inhibition, most hits filed as inhibitors; recombinant HSD17B10, NADH fluorescence kinetic; AID 893, 2007;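 also: the protocol describes HADH2 (HSD17B10) and not the HSD17B4 of the title; potency is read from the fitted curve at half-maximal effect; % is scaled to controls: 0 for no effect and ±100 for the full control effect; nearly all actives have a fitted effect of over 70% in size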
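Activity followed as NADH fluorescence increase (ex 360, em 450 nm) every 30 seconds for 4 min, using final 90 uM beta-hydroxybutyryl CoA and 1 mM NAD+. Recombinant His-tagged enzyme, 20 nM, pH 9.0 Tris buffer, 15 min compound preincubation.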
CRE-bla Fsk: Cell signaling CRE-BLA (Fsk stim); CHO CRE-bla reporter (cAMP response element driving beta-lactamase), forskolin EC10, beta-lactamase ratio; AID 662, 2007; Potency, µM (titrated, usually from 38.2 µM), for the others: at the top dose activity change, negative = inhibition, most hits filed as activators; hit rate 2.5% among 71,000; active = well fitted activation curve with a large enough effect in the signal ratio, with a control signal flat, not every such curve was filed as active; inconclusive = small, poorly fitted or top-dose-only effect, or effect the other way, or a change in a side signal; the % refers to the signal ratio; also: potency is read from the fitted curve at half-maximal effect; % of control where 0% means no effect
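Beta-lactamase reporter under a cAMP responsive element in CHO cells; compounds tested in titration series against EC10 NKH 477, 3 h at 37 °C. Read-out: CCF4 FRET ratio 460nm/530nm (excitation 405nm) giving %Activity, fitted to AC50.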
Numbers without * were called inactive; i = inactive; ? = inconclusive; . = no result given; [ ] = remark or other dose. Unless noted, calls follow the shape of the dose curve; as a rule, active = well fitted curve in the direction sought with a large enough effect; inconclusive = small, poorly fitted or top-dose-only effect, or another doubt; inactive = no such curve, though single readings can be large; an effect the other way counts as inactive or inconclusive.

SMILES | AID923 | 4MU fluor | A350 autofl | HADH2 inh | HSD17B inhib | CRE-bla Fsk
N#Cc1nc(-c2ccco2)oc1NCc1ccco1 | 0% | i | ? | ? | 32µM* | 29%
CC1CCC/C(=C\Nc2ccc3c(c2)OCO3)C1=O (stereo unspecified) | 1% | ? | ? | ? | -13% | -2%
CCOC(=O)CCc1c(C)c2ccc(OCC(=O)N(CC)CC)c(C)c2oc1=O | 0% | 1.4e-08M* | 1.3e-08M* | 20µM* | 25µM* | 0%
CC1CN(c2oc(-c3cccs3)nc2C#N)CC(C)O1 (stereo unspecified) | . | 1.5e-06M* | 1.7e-06M* | . | . | .
Cc1cc(N2CCC(C)CC2)n2nc(C)c(-c3ccccc3)c2n1 | 0% | 1.9e-08M* | ? | 8% | 16% | 9%
CC1N=C2c3ccccc3N=C(SCc3cc(=O)n4ccccc4n3)N2C1=O (stereo unspecified) | 2% | 2.2e-08M* | 2e-08M* | 1% | -17% | 13µM*
CC1=CC(=O)C2=C(C)CC[C@@H]3[C@@H](OC(=O)[C@H]3C)[C@H]12 | 1%[25.7 µM] | i | i | 6%[25.6 µM] | -3%[25.6 µM] | 8%[17.1 µM]
CC1(C)SC2C(NC(=O)C(NC(=O)N3CCNC3=O)c3ccccc3)C(=O)N2C1C(=O)O (stereo unspecified) | -2% | . | . | . | 3% | .
CCn1nnc(-c2ccccc2NC(=O)c2cc(OC)c(OC)c(OC)c2)n1 | -1% | i | i | 23% | 7% | 2.5µM*
COc1ccc2cc(C(c3nnnn3CC3CCCO3)N3CCOCC3)c(=O)[nH]c2c1 (stereo unspecified) | 0% | 1.2e-08M* | 1.2e-08M* | ? | -15% | 0%
Cc1nc2ccccc2c(=O)n1CCCO | 5% | . | . | 6% | -9% | 4%
COc1ccccc1CCn1c(=O)c(C)nc2cncnc21 | 2% | i | i | 2% | -2% | ?
Cc1nn(-c2ccccc2C(=O)O)c(=O)c2ccccc12 | -1% | i | i | 11% | 9% | ?
O=C(O)c1cc(-c2ccncc2)nc2ccc(F)cc12 | 1% | 1.2e-08M* | 1.2e-08M* | 10% | -12% | 1%
CCOc1ccc(C2NC(=O)c3ccccc3O2)cc1 (stereo unspecified) | 0% | 1.2e-08M* | 1.8e-08M* | -3% | ? | ?
CCCNC(=O)OC[C@@H]1O[C@H](CCO/N=C(\C)CCN2CCCCc3nc(C)c(C)cc32)C=C[C@@H]1Oc1ccc(OC)cc1 | 1%[11.5 µM] | . | . | 7%[11.4 µM] | 6%[11.4 µM] | .
CCN(Cc1cc2ccccc2[nH]c1=O)C(=O)c1cccnc1 | 2% | i | i | 5% | 3% | ?
CCC(=O)Nc1ccc2oc(-c3cccc(C)c3)nc2c1 | 1% | 1.5e-08M* | 1.3e-08M* | 4µM* | 3.2µM* | 9%
COc1cc(OC)cc(-c2nc3cc(C)ccc3o2)c1 | 0% | i | i | -4% | 32µM* | 3%
CS(=O)(=O)Nc1cccc(-c2ccc3ncnc(Nc4ccc(F)cc4)c3c2)c1 | -1% | i | i | 8% | -4% | ?
O=S(=O)(c1ccc2c(c1)OCCO2)N1CCN(c2cccc(Cl)c2)CC1 | 0% | i | i | 5% | -2% | ?
CCOC(=O)c1c(N)c(C#N)cn1-c1ccccc1 | 4% | i | ? | -3% | 0% | ?
CC1(C(=O)N(CC(=O)NC2CCCC2)Cc2ccco2)CC(=O)N=C2C=CC=CN21 (stereo unspecified) | 1% | 4.3e-07M* | 4.2e-07M* | 25µM* | 25µM* | -1%
CC(=O)Nc1ccc2nc(-c3ccccn3)[nH]c2c1 | 3% | ? | ? | ? | 3.2µM* | 13%
CCCn1c(-c2ccc(OC)cc2)nc2nc3ccccc3nc21 | 8% | 8.8e-07M* | 1.1e-06M* | ? | 3.2µM* | 10µM*
FC(F)(F)C12CC(c3ccccc3)=NCCN1CCN2 (stereo unspecified) | 5% | 9.1e-08M* | 1.1e-07M* | 8% | -24% | -4%
